From PubChem BioAssay
Rows were chosen to be rich in hits. Some 19% of all compounds tested hit in one or more screens of this group.
Pf growth 96h = P. falciparum growth inhibition at 96 hour, primary screen for plastid delayed-death inhibitors; P. falciparum luciferase reporter growth, 96 h; Potency, µM (highest dose often 28.7 µM), hits mostly inhibitors; actives 6.9% (n = 320,000); AID 504834
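Infected RBCs, 2% Hct / 0.05% parasitemia final; luciferase-reporter P. falciparum; cpd 96 h, 37 C, 5% CO2; luciferase detection reagent; luminescence.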
Pf growth 48h = P. falciparum growth inhibition at 48 hours (one generation); P. falciparum luciferase growth in erythrocytes, 48 h; Potency, µM (top dose mostly 28.7 µM), most hits filed as inhibitors; actives 5.9% (n = 310,000); AID 504832
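Read-out is firefly luciferase luminescence from an integrated reporter in P. falciparum, so falling signal marks reduced parasite growth. Infected erythrocytes were at 2% hematocrit and 0.1% parasitemia (final) in Albumax-supplemented RPMI 1640.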
MARV entry inh = Marburg virus entry inhibition | Marburg virus pseudotyped entry inhibition, cell reporter | Potency, µM (top dose mostly 37.8 µM), hits mostly inhibitors | actives 1.8% (n = 300,000); calls by dose curve; tested in HEK293 cells
Shiga toxin inh = inhibitors of Shiga toxin in Vero cells; actives 9.2% (n = 290,000); AID 2315; Vero cells, Shiga toxin protein synthesis inhibition reporter; inhibition, % at 38.7 µM; in the data active = inhibition mostly above about 28%, no sharp cut-off; inactive = mostly below about 43%
LASV entry inh = inhibitors of Lassa virus binding or cell entry | Lassa virus pseudotype entry inhibition, cell reporter | Potency, µM (doses to about 37.9 µM), hits mostly inhibitors | actives 1.2% (n = 300,000) | AID 540256; calls by dose curve; tested in HEK293 cells; note: nearly all actives have a fitted effect of over 50% in size
Cycloheximide cs = counter-screen hit for Shiga toxin inhibitors, cycloheximide. cell reporter, cycloheximide protein synthesis inhibition counterscreen. max response, %. actives 12% (n = 300,000); in the data active = max response mostly above about 13%, no sharp cut-off; inactive = mostly below about 14%; note: read at 38.3 µM for the half of the compounds with a filed dose
Each line names hits and unclear results; the compound was inactive in the other large screens. Unless noted, calls come from the whole dose curve; as a rule, active = well fitted inhibition curve with a large enough effect; inconclusive = small, poorly fitted or top-dose-only effect, or another doubt; inactive = no such curve, though single readings can be large or run the other way.

CCCCNC(=O)/C=C/c1cccs1	MARV entry inh inconclusive, Shiga toxin inh 48, LASV entry inh inconclusive, Cycloheximide cs 33
CC(C(=O)Nc1nc2ccccc2s1)n1cc([N+](=O)[O-])cn1 (stereo not drawn)	Pf growth 96h inconclusive (no result: LASV entry inh)
COc1ccc2cc(C3NC(=O)c4ccccc4N3)c(Cl)nc2c1 (stereo not drawn)	Pf growth 48h inconclusive (no result: MARV entry inh, LASV entry inh)
CCOC(=O)N1CCN(Cc2ccc3c(c2)OCO3)CC1	Pf growth 96h inconclusive
CCOc1ccc(NC(c2ccccn2)c2oc(CO)cc(=O)c2O)cc1 (stereo not drawn)	Pf growth 96h inconclusive, Shiga toxin inh 81, Cycloheximide cs 46 (no result: MARV entry inh, LASV entry inh)
COC(=O)c1cc(C)ccc1OCc1ccc([N+](=O)[O-])cc1	none
COc1ccc(C(=O)NC2=C(C#N)CCC2)cc1OC	LASV entry inh inconclusive (no result: Pf growth 96h)
COc1ccc(NC(=O)CSc2ncc(-c3ccc(F)cc3)n2Cc2ccco2)cc1	Pf growth 96h 12µM, Pf growth 48h 15µM, MARV entry inh inconclusive, LASV entry inh inconclusive
COc1ccc(/C=N/NC(N)=S)cc1	Cycloheximide cs 13
COc1ccc(CCNC(=O)CC2Nc3ccccc3NC2=O)cc1 (stereo not drawn)	Pf growth 96h inconclusive (no result: Pf growth 48h)
Cc1ccc2c(Cl)c(C(=O)NCC3CCCO3)sc2c1 (stereo not drawn)	MARV entry inh inconclusive, Shiga toxin inh 77, LASV entry inh inconclusive, Cycloheximide cs 55
CC(C(=O)O)N1C(=O)/C(=C/c2cccn2C)SC1=S (stereo not drawn)	none
Cc1ccc(NC(=O)c2ccc(OC(=O)CCN3C(=O)c4ccccc4C3=O)cc2)cc1	MARV entry inh inconclusive, Shiga toxin inh 72, Cycloheximide cs 37 (no result: Pf growth 96h)
O=C(COc1ccc(Br)cc1)N1CCCCCC1	Cycloheximide cs 14.4 (no result: Pf growth 48h)
Cn1cc(/C=C2\C(=O)NC(=O)N(c3ccccc3)C2=O)c2ccccc21	none
Cc1cc(OCC(=O)N(C)Cc2ccccc2)ccc1Cl	Pf growth 96h inconclusive, Shiga toxin inh 24, Cycloheximide cs 28
Cc1ccc(Cl)cc1NC(=S)N(CCCN1CCOCC1)Cc1ccco1	Pf growth 96h inconclusive, Pf growth 48h inconclusive, MARV entry inh inconclusive (no result: LASV entry inh)
CCOc1cc(/C=N/NC(=O)CNc2cccc(C)c2)ccc1OC(=O)c1ccccc1	LASV entry inh 16µM
CCOc1ccc(/C=N/NC(=O)c2ccoc2C)cc1OC	Pf growth 96h inconclusive, MARV entry inh inconclusive, Shiga toxin inh 76.7, Cycloheximide cs 78.5
COC(=O)C(C(C)C)N1CCc2c(C)nc3c(C#N)cnn3c21 (stereo not drawn)	Pf growth 96h inconclusive, Pf growth 48h inconclusive
CCOC(=O)C1(Cc2cccc(OC)c2)CCCN(C(=O)CCc2cccnc2)C1 (stereo not drawn)	Pf growth 48h inconclusive, Shiga toxin inh 69.0, Cycloheximide cs 46.2 (no result: MARV entry inh, LASV entry inh)
C=CCn1c(NCCO)nc2sc3c(c2c1=O)CCC3	none (no result: MARV entry inh, LASV entry inh)
Cc1ccc(/C=C/C(=O)N2CCc3ccccc3C2)cc1	Cycloheximide cs 11 (no result: Pf growth 48h)
Cc1cc(C)cc(N2CC(C)Cn3c2nc2c3c(=O)[nH]c(=O)n2C)c1 (stereo not drawn)	none (no result: MARV entry inh, LASV entry inh)
Cc1c(C(=O)OCC(=O)N2CC(=O)Nc3ccccc32)oc2ccccc12	Pf growth 48h inconclusive, MARV entry inh inconclusive (no result: Pf growth 96h)
O=C1/C(=N\S(=O)(=O)c2cccs2)C([n+]2ccc(CCCc3ccccc3)cc2)=C([O-])c2ccccc21	Pf growth 96h 1µM, Pf growth 48h 0.37µM
Cc1nc2ccc(NC(=O)COc3ccccc3F)cc2s1	MARV entry inh inconclusive, Shiga toxin inh 72, Cycloheximide cs 31
CN1CCSc2ccc(C(=O)NCc3cccc(F)c3)cc21	Pf growth 96h 9.3µM, Cycloheximide cs 13 (no result: MARV entry inh, LASV entry inh)
CN(C(=O)c1cncc(Br)c1)C1C2CC3CC(C2)CC1C3 (stereo not drawn)	Pf growth 96h inconclusive, Pf growth 48h inconclusive, Cycloheximide cs 19.3
COc1cc(NC(=O)c2ccco2)c(OC)cc1NC(=O)Nc1cccc(Cl)c1	Pf growth 48h inconclusive (no result: Pf growth 96h)
Nc1nnnn1/N=C/c1ccc(O)cc1	Pf growth 96h 2.1µM (no result: Pf growth 48h)
COc1ccc(OC)c(-n2c(O)c(/C=C3\C=Nc4ccccc43)c(=O)[nH]c2=O)c1	MARV entry inh inconclusive
O=C(NCC1CCCO1)c1sc2ccccc2c1Cl (stereo not drawn)	Pf growth 96h inconclusive, Shiga toxin inh 73, LASV entry inh inconclusive, Cycloheximide cs 41
COc1ccc(-n2c(SC)nc3sc4c(c3c2=O)CCN(C)C4)cc1	Pf growth 96h 7.4µM, Pf growth 48h 3.7µM
COC(=O)c1ccccc1S(=O)(=O)N1CCC(C(=O)OCc2cccc(OC)c2OC)CC1	Pf growth 48h inconclusive (no result: Shiga toxin inh, Cycloheximide cs)
Cc1cc(C)n2nc(SCCOc3ccccc3)nc2n1	MARV entry inh inconclusive, Cycloheximide cs 11
O=C(NC1CCCCC1)N(Cc1nc2ccccc2c(=O)[nH]1)C1CCCCC1	Pf growth 48h inconclusive, Shiga toxin inh 65, Cycloheximide cs 25
COc1ccccc1C(=O)Nc1ccc(-c2nnn(CC(=O)N3CCN(C(=O)c4ccco4)CC3)n2)cc1	MARV entry inh inconclusive, Cycloheximide cs 28
COCCn1c(SC(C(=O)Nc2cc(C)ccc2OC)c2ccccc2)nnc1-c1ccc(Cl)cc1 (stereo not drawn)	Pf growth 96h 9.3µM, Pf growth 48h 13µM
NS(=O)(=O)c1ccc(S(=O)(=O)N(Cc2ccccc2F)CC2CCCO2)cc1 (stereo not drawn)	Pf growth 96h 13.1µM, Pf growth 48h inconclusive
COc1ccc(NC(=O)CSc2nnc(-c3cccnc3)o2)cc1	none (no result: Pf growth 48h)
Cc1ccc2c(c1)N(CCCC(=O)NCCCN1CCCC1=O)C(=O)CO2	none
CSc1sc(-c2ccnc(SCC(=O)C(C)(C)C)n2)c2c1C(=O)CC(C)(C)C2	Pf growth 96h 4.7µM, Pf growth 48h inconclusive (no result: MARV entry inh, LASV entry inh)
O=C(c1ccc(F)cc1)N1CCCC(N2CCN(Cc3ccc4c(c3)OCO4)CC2)C1 (stereo not drawn)	Pf growth 96h inconclusive (no result: MARV entry inh, LASV entry inh)
O=C(NCc1cccnc1)c1c[nH]c2cc3c(cc2c1=O)OCCO3	Pf growth 96h inconclusive, Pf growth 48h inconclusive, Shiga toxin inh 145, LASV entry inh inconclusive, Cycloheximide cs 35
CC(NC(=O)COC(=O)c1cccs1)c1ccccc1 (stereo not drawn)	Cycloheximide cs 12 (no result: LASV entry inh)
CC(C)(C)NC(=O)c1cccc(NC(=O)c2ccco2)c1	none
COc1ccc(-c2[nH]ncc2CNCCCSC)cc1F	Pf growth 96h 5.22µM (no result: MARV entry inh, LASV entry inh)
O=c1cc(-c2ccc(F)cc2)oc2ccccc12	MARV entry inh inconclusive (no result: Pf growth 96h, Pf growth 48h, Shiga toxin inh, Cycloheximide cs)
Cc1nn2c(NCCN3CCOCC3)c3c(nc2c1-c1ccccc1)CCCC3	Pf growth 96h 13µM, Pf growth 48h inconclusive, MARV entry inh inconclusive
N#C/C(=C/c1ccc(OC(=O)c2ccc(Br)s2)cc1)c1nc2ccccc2[nH]1	MARV entry inh inconclusive (no result: Pf growth 96h, Pf growth 48h, Shiga toxin inh, Cycloheximide cs)
COc1ccccc1OCC(=O)NCc1ccco1	LASV entry inh inconclusive
O=C(Nc1ccc(-c2nnn(CC(=O)N3CCN(C(=O)c4ccco4)CC3)n2)cc1)c1ccccc1F	Shiga toxin inh 84, Cycloheximide cs 51 (no result: MARV entry inh, LASV entry inh)
